A selection: hits, their analogues and other compounds. The true share with any hit is near 3.6%.
Bead autofluor: counter-screen for toxin protease inhibitors: compound fluorescence; compound autofluorescence counterscreen, microsphere flow cytometry; active compounds read high; hit rate 3.1% among 360,000; fluorescence intensity (concentration not given with the values); in the data active = fluorescence intensity above about 16000; inconclusive = no clear call, values can overlap the other calls
BoNT A protease: BoNT/A light chain protease inhibitors, primary screen, biochemical, flow cytometry, MLPCN library | Botulinum neurotoxin type A light chain protease (Clostridium botulinum A str. ATCC 3502) | multiplex microsphere protease substrate cleavage | inhibition, % at 10 µM | hit rate 0.17% among 360,000 | AID 588499, 2011; also: plate controls were buffer without enzyme for full effect and enzyme alone for no effect
Anthrax LF inh2: Bacillus anthracis LF protease inhibitors, primary screen, biochemical, multiplex microsphere, MLPCN library | Lethal factor (Bacillus anthracis), P15917 | multiplex microsphere protease cleavage assay | inhibition, % at 10 µM | hit rate 0.12% among 360,000 | AID 588501, 2011; also: plate controls were buffer without enzyme for full effect and enzyme alone for no effect
MazF activator: activators of E. coli MazEF toxin-antitoxin RNase, primary screen, biochemical, fluorescence, uHTS; FAM/BHQ RNA-DNA oligo cleavage fluorescence, 5 h; hit rate 0.32% among 350,000; activation, % at 20 µM; in the data active = activation above about 50%
Target sequence (P0AE70 whole entry, looked up): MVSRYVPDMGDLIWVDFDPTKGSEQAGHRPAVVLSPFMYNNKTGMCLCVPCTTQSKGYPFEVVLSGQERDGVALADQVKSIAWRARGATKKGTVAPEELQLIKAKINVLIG
BoNT-F LC inh: BoNT/F light chain protease inhibitors, primary screen, biochemical, flow cytometry, MLPCN library; Botulinum neurotoxin type F light chain protease (Clostridium botulinum); Multiplex microsphere protease cleavage assay; inhibition, % at 10 µM; hit rate 0.22% among 360,000; AID 588497, 2011; in the data active = inhibition above about 35%, passing the limit was not always enough; inconclusive = no clear call, values can overlap the other calls; also: plate controls were buffer without enzyme for full effect and enzyme alone for no effect
The depositor's hits bear a star; ? = inconclusive; . = not tested or not shown. Rule as the data show it, unless noted: active = inhibition above about 30%; inconclusive = no clear call, values can overlap the other calls; inactive = below that.

SMILES	Bead autofluor	BoNT A protease	Anthrax LF inh2	MazF activator	BoNT-F LC inh
CC(C)OP(=O)(c1ccc(N(C)C)cc1)C(O)c1ccncc1 (centres undefined)	24190*	-2	1	-1	-4
O=C(C1=C(O)/C(=C/c2ccc(O)cc2)CCC1)C(F)(F)F	5329	0	8	-11	1
O=S(=O)(c1ccc(F)cc1)N1CCC(N2CCCCCC2)CC1	16305*	0	-4	3	-1
O=C(Cn1nnc(-c2ccc(OCc3ccccc3F)cc2)n1)N1CCOCC1	22617*	0	-2	-4	-2
O=C(C1CC(=O)N(C2CCCCCCC2)C1)N1CCC2(CC1)OCCO2 (centres undefined)	22759*	-8	0	2	-10
COc1ccc(C)cc1NC(=O)CSc1nnc(-c2ccccn2)n1Cc1ccco1	21479*	?	-1	3	-8
CCNc1nc(Oc2ccc(C(=O)OC)cc2)nc(N(C)C)n1	2738	0	2	3	1
CC(=O)SCCC(=O)Nc1ccccc1	17839*	?	3	-4	17
O=C(Nc1ccc(-c2nc3ccccc3o2)cc1)C1CCCO1 (centres undefined)	19183*	2	1	-1	3
CC1=CC(=C(C#N)c2nc3ccccc3s2)C=C(C)N1c1ccc(F)cc1	3300	36*	20	-97	15
COc1ccc(NC(=O)CN(C)C2=NS(=O)(=O)c3ccccc32)cc1Cl	4042	0	-4	-12	2
COc1ccccc1Cc1c(-c2ccc(OC)c(OC)c2)nc2c(Cl)cc(C(F)(F)F)cn12	6486	1	4	.	-2
COc1ccc(-n2nc(C(=O)NCc3ccco3)c3ccccc3c2=O)cc1	19127*	5	-1	-7	4
CCCOc1ccc(C(=O)C(CN2CCOCC2)c2ccccc2)cc1 (centres undefined)	3174	0	2	-1	-6
Cc1cc(C)nc(SCC(=O)Nc2ccc(S(=O)(=O)NC(C)(C)C)cc2)n1	16067	?	-1	0	-1
Cc1cc(Br)cn2ccnc12	22557*	-4	0	4	-4
Cc1oc2ccccc2c1-c1cn2c(n1)SCC2	23992*	?	-5	6	-5
O=[N+]([O-])c1cccc(COc2cccc(CN3CCCC3)c2)c1	3905	0	-4	8	-4
O=c1[nH]cnc2c1sc(=S)n2-c1ccccc1	22624*	2	-2	10	2
COc1ccc(N(CC(=O)Nc2ccc(C)cn2)S(=O)(=O)c2c(C)noc2C)cc1	17199*	-3	-2	-8	-6
CCC(C)(C)n1nnnc1C(c1cc2cc(C)cc(C)c2[nH]c1=O)N1CCCC1 (centres undefined)	10428	10	7	3	2
CC1CCCCN1C(=O)Cn1cc(C#N)c2ccccc21 (centres undefined)	2862	1	-4	7	-6
COc1ccccc1CNC(=O)COC(=O)c1cccc(S(=O)(=O)N2CCOCC2)c1	4807	4	1	8	7
COc1ccccc1C1C(C#N)=C(N)Oc2cc(C)n(CCCn3ccnc3)c(=O)c21 (centres undefined)	4121	-1	-5	-6	0
COc1cc(CN2CCC(C(=O)N3CCC(C)CC3)CC2)cc(Br)c1O	10990	-1	4	3	6
SMILES	Bead autofluor	BoNT A protease	Anthrax LF inh2	MazF activator	BoNT-F LC inh
O=C(OCc1ccccc1F)c1cc(S(=O)(=O)N2CCCCC2)ccc1N1CCOCC1	4344	-1	6	6	-1
CCOC(=O)Cn1cc(C=C2C(=O)N(C)C(=O)N(C)C2=O)c2ccccc21	3338	-1	22	-115	40*
C[C@@H]1CN([C@@H](C)CO)C(=O)CCCn2nncc2CO[C@H]1CN(C)Cc1ccc(Cl)c(Cl)c1	3715	0	3	10	3
CCOC(=O)N=S(N)(=O)c1ccc(Cl)cc1 (centres undefined)	3587	0	-4	7	7
CC(=O)Nc1cccc(NS(=O)(=O)c2ccc3c(c2)CCC(=O)N3)c1	4053	-1	-9	5	-4
O=C(O)c1cccc(-c2ccccc2)c1O	3487	0	1	0	4

Screening data as filed in PubChem BioAssay.
